From PubChem
Tau filament bind: binders of human tau filaments; P10636; recombinant tau filaments, thioflavin S fluorescence, 15 h; filaments grown with octadecylsulfate alongside compound; Potency, µM (highest dose often 57.1 µM), for the others: top-dose activity change, negative = inhibition; actives 2% (n = 71,000);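 further: potency means the concentration at half of the fitted maximal effect; on the % scale 0 is the no-effect control and ±100 the full control effect; actives lower thioflavin S fluorescence by blocking filaments or displacing dye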
Target sequence (P10636 whole entry, looked up): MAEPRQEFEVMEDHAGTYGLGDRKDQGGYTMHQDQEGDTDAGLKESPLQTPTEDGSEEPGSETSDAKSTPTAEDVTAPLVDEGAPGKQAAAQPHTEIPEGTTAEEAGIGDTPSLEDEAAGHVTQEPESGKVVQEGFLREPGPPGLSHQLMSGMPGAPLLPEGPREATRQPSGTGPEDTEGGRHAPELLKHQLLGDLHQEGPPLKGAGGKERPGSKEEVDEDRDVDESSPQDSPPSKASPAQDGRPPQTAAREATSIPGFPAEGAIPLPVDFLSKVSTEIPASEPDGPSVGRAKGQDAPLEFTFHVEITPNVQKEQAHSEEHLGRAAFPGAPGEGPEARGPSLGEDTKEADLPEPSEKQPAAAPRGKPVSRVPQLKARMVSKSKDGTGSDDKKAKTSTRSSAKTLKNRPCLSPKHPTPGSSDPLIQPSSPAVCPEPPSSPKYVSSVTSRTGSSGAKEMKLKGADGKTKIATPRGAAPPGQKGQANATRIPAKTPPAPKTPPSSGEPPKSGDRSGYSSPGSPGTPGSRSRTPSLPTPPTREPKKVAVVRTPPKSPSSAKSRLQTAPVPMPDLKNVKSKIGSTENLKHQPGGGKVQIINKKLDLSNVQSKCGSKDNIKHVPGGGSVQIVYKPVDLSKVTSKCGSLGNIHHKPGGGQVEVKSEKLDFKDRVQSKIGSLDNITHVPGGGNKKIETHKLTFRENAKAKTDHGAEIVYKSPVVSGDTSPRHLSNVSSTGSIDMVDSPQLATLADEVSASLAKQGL
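His-tagged recombinant human tau (exons 2, 3 and 10 included), 1 uM, was induced to fibrillize by 30 uM sodium octadecylsulfate with compound present. After 15 h at 37 C, thioflavine S fluorescence (ex 450, em 510 nm) was read.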
DNA Pol III inh: DNA polymerase III holoenzyme inhibition; actives 0.25% (n = 71,000); reconstituted DNA polymerase III holoenzyme replication, biochemical; AID 603; Potency, µM (highest dose often 57.1 µM), for inactives: at the top dose activity change, negative = inhibition; further: potency means the concentration at half of the fitted maximal effect; on the % scale 0 is the no-effect control and ±100 the full control effect
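Reconstituted *E. coli* holoenzyme (0.35 nM Pol III, 1 nM beta, 154 nM SSB, 2 nM primase) was preincubated with compound for 15 min at RT. Synthesis on 1.4 nM ssM13Gori ran 35 min, then was stopped with PicoGreen/EDTA and read as dsDNA fluorescence.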
YjeE inh: inhibitors of E. coli YjeE (TsaE). AID 605. Potency, µM. actives 0.05% (n = 71,000). purified YjeE enzyme, qHTS inhibition assay. P0AF67
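Purified YjeE (10 uM) with BODIPY Texas Red-labeled ADP probe (2 uM); compounds pin-transferred, 15 min at room temperature. Binding inhibition read as decreased fluorescence polarization; ADP titration as control.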
p53ts 39C kill: kills p53ts cells at the nonpermissive temperature; H1299-p53A138V viability at 39C, ATP luminescence, 24 h; actives 1.5% (n = 130,000); Potency, µM (doses to about 46.1 µM), without a hit: at the highest dose activity change, negative = cell killing, actives largely listed as cytotoxic; AID 902; further: potency means the concentration at half of the fitted maximal effect; on the % scale 0 is the no-effect control and ±100 the full control effect; nearly all actives have a fitted effect of over 55% in size
ERK AVP block: vasopressin-driven ERK pathway inhibition; AID 995; Potency, µM (top dose mostly 57.5 µM), inactives show top-dose activity, negative = inhibition, hits mostly inhibitors; HEK293-V1b, vasopressin-stimulated pERK AlphaScreen; actives 0.99% (n = 72,000); further: potency means the concentration at half of the fitted maximal effect; on the % scale 0 is the no-effect control and ±100 the full control effect; nearly all actives have a fitted effect of over 55% in size
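HEK293 cells stably expressing V1b receptor, preincubated 30 min at 37 °C with compound, then stimulated 5 min with 25 nM vasopressin. Phospho-ERK by AlphaScreen SureFire after 5 h RT; normalized to DMSO and vasopressin; AC50 by Hill fit.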
p53ts 32C kill: p53ts cell cytotoxicity, permissive temperature | AID 924 | actives 0.93% (n = 130,000) | Potency, µM (top dose mostly 46.1 µM), inactives show at the top dose activity change, negative = cytotoxicity, actives largely listed as cytotoxic | H1299-p53A138V at 32C, ATP luminescence viability, 24 h;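 further: potency means the concentration at half of the fitted maximal effect; 0% = DMSO and -100% = full killing by reference compound; nearly all actives have a fitted effect of over 55% in size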
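Cells: H1299 p53ts (A138V), 600/well, pre-incubated 16–30 h at 37C. Cpd up to 46 uM, 24 h, 32C. Readout: ATPlite luminescence, 20 min RT. Normalization: DMSO vs tamoxifen 100 uM. AC50 by Hill equation.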
The depositor's hits bear a star; i = inactive; ? = inconclusive; nt = no result shown; [ ] = remark or other dose. This is a sample that favours compounds with a hit; in the whole collection about 3.2% have one here. The call rests on the fitted dose curve; in most records, active means well fitted curve in the direction sought with a large enough effect; inconclusive means small, poorly fitted or top-dose-only effect, or another doubt; inactive means no such curve, though single readings can be large; an effect the other way counts as inactive or inconclusive.

SMILES	Tau filament bind	DNA Pol III inh	YjeE inh	p53ts 39C kill	ERK AVP block	p53ts 32C kill
O=C1c2ccccc2-c2nccnc21	-2.4%	-3.7%	i	-13.0%	-15.5%	-5.8%
Cc1ccc(-c2noc(-c3ccccc3Br)n2)cc1	-12.5%	3.2%	i	10µM*	44.4%	12.6µM*
CCc1ccc(NC(=O)C(=O)NCCc2csc(-c3cccc(F)c3)n2)cc1	nt	nt	nt	-7.3%	nt	-9.0%
COc1cc2c(cc1NCc1ccc3c(c1)OCO3)oc1ccccc12	nt	nt	nt	3.0%	nt	9.7%
CCOC(=O)c1ccc(-c2ccc(/C=C(\C#N)c3nc4ccc(C)cc4[nH]3)o2)cc1	nt	nt	nt	3.16µM*	nt	?
COc1ccc(/C=N/NC(=O)c2cc(-c3ccc(Cl)cc3)n[nH]2)cc1OC	nt	nt	nt	-23.5%	nt	-26.0%
CCCN(CCC)C(=O)CSc1c2c(nc3ccc(Cl)cc13)CCCC2	nt	nt	nt	?	nt	20µM*
CSc1ccc(/C=C/c2nc3ccccc3n2S(=O)(=O)c2cccc(Cl)c2)cc1	nt	nt	nt	3.98µM*	nt	3.16µM*
CN(C)c1ccc(-c2ccc3ncnc(N(C)Cc4ccco4)c3c2)cc1	20µM*	-4.5%	i	-8.5%	-28.4%	-4.8%
COc1ccc(-c2cc3ccc(O)c(CN4CCN(C)CC4)c3oc2=O)cc1OC	nt	nt	nt	-12.5%	nt	-8.3%
N#CC1=C(N)Oc2n[nH]c(-c3ccncc3)c2C1c1ccsc1 (stereo not given)	-6.6%	-12.8%	i	2.2%	10µM*	-4.5%
COc1ccc(C2CC(=O)c3c(C)nc(N4CCN(C=O)CC4)nc3C2)c(OC)c1 (stereo not given)	nt	nt	nt	-1.2%	nt	-1.5%
COC(=O)c1cc(OC)c(OC)cc1NC(=O)C1CCC(=O)N1S(=O)(=O)c1ccc(C)cc1 (stereo not given)	-3.3%	-3.3%	i	1.3%	25.1µM*	11.5%
c1ccc2[nH]c(CN3CCN(c4ncnc5c4oc4ccccc45)CC3)nc2c1	25.4%	-10.9%	i	-4.9%	12.6µM*	-10.7%
CCCC(=O)Nc1nc2ccc(NC(=O)c3ccc(Br)o3)cc2s1	243.8%	2.7%	i	-10.3%	20µM*	-24.5%
Cc1ccc(NC(=O)Cn2c(=O)n(CC(=O)NCCc3ccccc3)c(=O)c3ccccc32)cc1C	nt	nt	nt	10µM*	nt	-27.9%
CS(=O)(=O)c1ccc2nc(NC(=O)c3cccs3)sc2c1	7.3%	-0.3%	i	2.51µM*	-5.8%	2.51µM*
O=C1c2cccnc2-c2ncccc21	-5.8%	3.9%	i	1.3%	5.1%	5.7%
Cc1cc(C)c(NC(=O)Cn2c(=O)n(Cc3ccc4c(c3)OCO4)c(=O)c3ccccc32)c(C)c1	nt	nt	nt	9.1%	nt	14.9%
Cc1ccc(C)c(-n2nnc(C(=O)Nc3ccc(Br)cc3)c2C)c1	nt	nt	nt	-10.1%	nt	-14.1%
CCCC(c1nnnn1Cc1ccc(F)cc1)N1CCN(C2CCCCC2)CC1 (stereo not given)	-11.2%	-3.5%	i	20µM*	31.6µM*	?
CCCN1C(=O)C2(c3ccccc31)c1c(oc3ccc(F)cc3c1=O)C(=O)N2CCCOC(C)C (stereo not given)	nt	nt	nt	-4.8%	nt	13.5%
COc1ccc(N2CSC3=C(C#N)C(c4cc(OC)c(OC)cc4OC)CC(=O)N3C2)c(OC)c1 (stereo not given)	?	-10.0%	i	-3.3%	4.0%	3.8%
CCc1cccc(NC(=O)C(Cc2ccccc2)n2cccc2)c1 (stereo not given)	nt	nt	nt	?	nt	1.5%
O=c1c(-c2ccc(Cl)cc2)nc2cnc(Oc3ccccc3)nc2n1C1CC1	12.6µM*	-3.2%	i	-8.3%	-9.2%	-8.0%
SMILES	Tau filament bind	DNA Pol III inh	YjeE inh	p53ts 39C kill	ERK AVP block	p53ts 32C kill
Cc1ccc(Nc2nc(CSc3nnnn3C)cs2)cc1	15.8µM*	-1.8%	i	?	16.2%	?
COc1ccc(C2CC(=O)c3cnc(NC(=O)c4cc(OC)cc(OC)c4)nc3C2)cc1 (stereo not given)	-17.5%	8.1%	i	-10.2%	-23.1%	8.9%
CCC(=O)CC(NC(=O)OC)c1ccccc1 (stereo not given)	nt	nt	nt	15.3%[9.22 µM]	19.4%[11.5 µM]	-2.4%[9.22 µM]
c1ccc(-c2nnc3sc(-c4ccncc4)nn23)cc1	-9.4%	-3.3%	i	4.1%	?	7.5%
CN=c1scc(C)n1/N=C/c1ccc2c(c1)OCO2	?	-6.5%	i	5.01µM*	?	5.01µM*
COc1cccc(-c2nc(NC3CC3)c3ccccc3n2)c1	55.7%	-6.3%	i	-14.7%	12.6µM*	?
Cc1ccc2c(c1)c1cccc3c1n2CCN3CCC(N)=O	5.01µM*	-7.9%	i	-26.9%	?	-22.2%
COC(=O)c1c(SCC(=O)Nc2ccccc2C(F)(F)F)[nH]c2ccc(Cl)cc2c1=O	nt	nt	nt	-25.4%	nt	?
COc1cccc(Oc2cn[nH]c2-c2ccc(OC)cc2O)c1	?	-4.9%	i	?	?	-4.3%
COc1ccccc1NS(=O)(=O)c1cc(C(=O)O)ccc1F	nt	nt	nt	5.2%	nt	4.7%
COc1cccc2cc(-c3cn4c(n3)sc3cc(F)ccc34)c(=O)oc12	nt	nt	nt	-3.9%	nt	-9.8%
CCCCSc1nc2c(cc1C#N)CCC2	3.6%	1.5%	i	2.2%	40.2%	13.2%
O=C1OC(c2ccc(O)c(-c3ccccc3)c2)(c2ccc(O)c(-c3ccccc3)c2)c2c(Cl)c(Cl)c(Cl)c(Cl)c21	1.7%[11.4 µM]	-11.6%[11.4 µM]	i	7.6%[9.22 µM]	-3.5%[11.5 µM]	3.0%[9.22 µM]
COC(=O)c1ccc(C(NC(=O)OCc2ccccc2)/C(F)=C/[C@@H](C)C(=O)NCc2ccc(OC)c(OC)c2)cc1 (stereo not given in full)	i	-1.4%	i	12.6µM*	-15.7%	?
COc1cccc(Nc2sc(C(=O)c3ccc(F)cc3)c(N)c2C(=O)NCc2ccc(C)cc2)c1	nt	nt	nt	?	nt	-13.6%
Cc1cc(N2CCCCC2)n2ncc(-c3ccc(Cl)cc3)c2n1	-9.8%	2.0%	i	-3.2%	11.1%	-4.5%
CCCCc1c(C)nn(-c2nnc3c4ccccc4n(CC)c3n2)c1C	2µM*	-4.0%	i	-10.1%	20µM*	-27.0%
CNS(=O)(=O)c1cc(-c2nn3c(C)nnc3c3ccccc23)ccc1C	nt	nt	nt	-7.2%	nt	3.6%
CC(C)OCCCNC(=O)c1c2c(nc3ccccc13)C(=O)N(C1CCCCC1)C2	nt	nt	nt	-7.4%	nt	4.6%
CCCOc1ccc(C(=O)Nc2ccc(NC(=O)c3ccccc3)c(Br)c2)cc1	nt	nt	nt	?	nt	8.9%
Cc1cccc(N(C)C(CNS(=O)(=O)c2ccccc2)c2ccccc2)c1 (stereo not given)	nt	nt	nt	31.6µM*	nt	23.3%
CC1=C/C(=C(/c2ccc(O)c(C)c2)c2ccccc2C(=O)O)C=CC1=O	3.4%[11.4 µM]	-12.9%[11.4 µM]	i	-1.7%[9.22 µM]	23.2%[11.5 µM]	0.6%[9.22 µM]
